Bioassay records (PubChem)
ASM inhibitor: inhibitors of human secretory acid sphingomyelinase; P17405; placental ASM, HMU-PC fluorogenic substrate, 60 min; Potency, µM (series often up to 57.5 µM), without a hit: top-dose activity change, negative = inhibition, hits mostly inhibitors; hit rate 0.006% among 340,000; AID 504937; note: potency is the fitted concentration of half-maximal effect
Target sequence (P17405 47-631 limits assumed): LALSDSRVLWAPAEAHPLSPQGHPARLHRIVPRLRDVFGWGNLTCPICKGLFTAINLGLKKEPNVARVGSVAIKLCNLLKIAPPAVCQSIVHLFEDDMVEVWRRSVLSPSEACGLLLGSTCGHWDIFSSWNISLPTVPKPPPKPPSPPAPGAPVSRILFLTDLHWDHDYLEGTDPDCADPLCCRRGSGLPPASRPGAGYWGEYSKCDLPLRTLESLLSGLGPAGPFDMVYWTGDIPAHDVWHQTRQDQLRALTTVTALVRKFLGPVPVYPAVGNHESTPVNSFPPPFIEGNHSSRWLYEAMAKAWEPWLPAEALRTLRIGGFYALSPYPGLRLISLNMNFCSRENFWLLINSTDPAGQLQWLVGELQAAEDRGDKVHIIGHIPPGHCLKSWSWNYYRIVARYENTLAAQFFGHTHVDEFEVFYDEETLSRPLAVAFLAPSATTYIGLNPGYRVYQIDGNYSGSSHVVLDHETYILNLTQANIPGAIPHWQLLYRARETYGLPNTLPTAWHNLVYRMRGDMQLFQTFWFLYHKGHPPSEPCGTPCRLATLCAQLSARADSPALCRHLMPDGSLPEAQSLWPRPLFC
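Fluorogenic HMU-PC substrate (9 uM final) is turned over by placental ASM in 60 min at 37 C after a 10 min compound preincubation. Reaction ended by alkaline stop (pH 10), with fluorescence read at 386/447 nm.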
HepG2 viability: kills HepG2 cells in TGF-b inhibitor counter-screen | hit rate 0.76% among 410,000 | HepG2 CAGA-GFP viability, ATP luminescence, 18 h | AID 588856 | Potency, µM (top dose mostly 46.1 µM), for the others: at the highest dose activity change, negative = cytotoxicity, usual class: cytotoxic; note: potency is the fitted concentration of half-maximal effect
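CellTiter-Glo luminescence gave cytotoxicity after 18 hours at 37 degrees C. The cells were HepG2 CAGA-GFP in 1% FBS DMEM, stimulated with 500 pg/mL TGF-beta after compound addition. %Activity was normalised to no-cell wells (complete cell-killing) and DMSO (no toxicity), and curves were fitted and classified.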
TDP1 cell CPT: growth inhibition of DT40 Tdp1-/-;hTDP1 cells with camptothecin (screen for TDP1 inhibitors). chicken DT40 Tdp1-/-;hTDP1 cells + 20 nM CPT, ATP luminescence, 48 h. Potency, µM (doses to about 46.2 µM), inactives show top-dose activity change, negative = growth inhibition, most hits filed as inhibitors. hit rate 12% among 420,000. AID 686979; note: potency is the fitted concentration of half-maximal effect; % is set by controls: 0 for no effect and ±100 for the full control effect; nearly all actives have a fitted effect of over 55% in size
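Chicken DT40 Tdp1-/- cells complemented with human TDP1, 400 cells/well, exposed to compounds plus 20 nM camptothecin for at least 48 h at 37 C; viability read as ATP content by CellTiter-Glo luminescence.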
IL-1B inflam inh: inhibitors of inflammasome signaling (IL-1 beta secretion) | THP-1 LPS/ATP IL-1B secretion, AlphaLISA, 16 h; stronger effect = lower value | AID 743279 | hit rate 4.7% among 360,000 | activity change, % at 57.5 µM; in the data active = activity change below about -50%; inconclusive = mostly about -30% to -49%; note: % is set by controls: 0 for no effect and ±100 for the full control effect
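Secreted IL-1B measured by AlphaLISA bead assay after 16 h compound exposure of THP-1 cells; compounds (final up to 57.5 uM) added 1 h before LPS (250 ng/mL) and ATP (1.25 mM) stimulation; lower signal means less secretion.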
TGFb SMAD3 inh: inhibitors of TGF-b signaling; HepG2 CAGA-GFP TGF-b/SMAD3 reporter, GFP fluorescence, 18 h; TGF-beta stimulated, 500 pg/mL final; Potency, µM (titrated, usually from 46.1 µM), for the others: at the highest dose activity, negative = inhibition, most hits filed as inhibitors; hit rate 1.2% among 410,000; note: potency is the fitted concentration of half-maximal effect; % is set by controls: 0 for no effect and ±100 for the full control effect; nearly all actives have a fitted effect of over 65% in size
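Cell-based qHTS in HEPG2 carrying a CAGA-GFP Smad reporter; compounds added before 500 pg/mL final TGF-beta, 18 h incubation at 37 degrees C, GFP fluorescence quantified per cell by imaging cytometry.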
DT40 TDP1 no CPT: qHTS for Inhibitors of human tyrosyl-DNA phosphodiesterase 1 (TDP1): qHTS in cells in absence of CPT; hit rate 15% among 420,000; Potency, µM (highest dose often 46.2 µM), for the others: at the highest dose activity change, negative = growth inhibition, most hits filed as inhibitors; DT40 Tdp1-/- hTDP1 cells, no CPT, ATP luminescence, 48 h; note: potency is the fitted concentration of half-maximal effect; % is set by controls: 0 for no effect and ±100 for the full control effect; nearly all actives have a fitted effect of over 55% in size
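Stably hTDP1-transfected Tdp1-null chicken DT40 cells were treated with library compounds minus camptothecin and grown for at least 48 hr at 37 °C, after which cellular ATP was quantified by luminescence.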
* hit, by the source's call; ? = inconclusive; / = not tested or not shown. A selection: hits, their analogues and other compounds. The true share with any hit is near 19%. Unless noted, calls come from the whole dose curve; as a rule, active = well fitted curve in the direction sought with a large enough effect; inconclusive = small, poorly fitted or top-dose-only effect, or another doubt; inactive = no such curve, though single readings can be large; an effect the other way counts as inactive or inconclusive.

SMILES	ASM inhibitor	HepG2 viability	TDP1 cell CPT	IL-1B inflam inh	TGFb SMAD3 inh	DT40 TDP1 no CPT
Cc1[nH]c2ccccc2c1-c1nc2ccccc2[nH]c1=O	-1.3%	11.4%	0.7%	14.2	2.2%	-26.6%
Cc1ccc2occ(/C=N/NC(N)=S)c(=O)c2c1	0.2%	8.2%	?	17.7	-0.5%	25.9µM*
COC(=O)C1=C(C(=O)OC)[C@@H]2Nc3ccccc3[C@@]23C[C@@H](C(=O)OC)N(C(=O)CC(C)C)C3=N1	-5.6%	-2.0%	1.2%	-3.6	14.2%	-2.4%
CC(C)(C)OC(=O)N1CCC(c2c(C(=O)N3CCN(c4ccccn4)CC3)cnn2-c2ccc(F)cc2F)CC1	/	-12.5%	?	/	?	?
Cc1ccc(-c2nc3cc(C)c(Br)c(C)n3c2CC2CCCCC2)cc1	/	/	?	0.0	/	13µM*
COc1cccc(CN2CC(C(=O)NCCN3CCOCC3)CCC2=O)c1 (stereo not drawn)	3.0%	1.5%	4.4%	-0.7	1.0%	24.2%
CC(C)(C)C(=O)CSc1nc2c(c(-c3cccs3)c1C#N)CCC2	37.5%	-24.3%	?	15.1	-2.3%	23.1µM*
CC(C)c1ccc(CNc2nc(-c3ccco3)nn2S(=O)(=O)c2ccc(F)cc2)cc1	/	-15.7%	20.6µM*	/	-29.4%	?
COc1ccc(C(=O)Nc2cccc(-c3cn4ccsc4n3)c2)c(OC)c1	/	-34.5%	5.17µM*	/	?	6.51µM*
O=C(CCN1C(=O)S/C(=C\c2ccc(Cl)cc2)C1=O)Nc1ccc(C(=O)O)cc1	1.5%	3.2%	-1.9%	-20.1	-3.8%	-27.3%
CN1C=CC(=O)[C@@H](O)[C@H]1c1ccccc1Br	1.0%	-3.3%	12.3%	14.5	17.9%	11.0%
Cc1[nH][nH]c(=O)c1[C@@H](c1ccccc1[N+](=O)[O-])C(C#N)C#N	25.5%	-17.4%	?	-3.3	-15.2%	-19.0%
CC(=O)N(\C=C/C=C/C=C1\Sc2ccccc2C1=O)c1ccccc1	-11.2%	-3.2%	29.1µM*	1.9	?	13µM*
Cc1cccc(C(=O)N(Cc2nc3ccccc3c(=O)[nH]2)C2CCCC2)c1	-5.5%	-7.2%	?	-18.8	?	25.9µM*
O=C(Nc1nc(-c2ccco2)c(-c2ccco2)s1)C1CC(=O)N(c2ccc3c(c2)OCCO3)C1 (stereo not drawn)	-8.4%	-3.1%	16.4µM*	-20.6	-1.4%	?
N#CC1=C(N)N(c2ccc(F)cc2)C2=C(C1c1ccc(O)cc1)S(=O)(=O)CC2 (stereo not drawn)	14.5%	1.6%	20.6µM*	-0.4	6.6%	?
CCN(CC)S(=O)(=O)c1cccc(C(=O)NCC2(N3CCOCC3)CCCCC2)c1	-5.4%	-12.5%	?	-8.3	34.3%	?
CCc1sc(Nc2cccc(Cl)c2)nc1-c1cc2cccc(OC)c2oc1=O	/	-0.4%	?	/	-19.2%	16.4µM*
O=C(NCc1ccc2c(c1)OCO2)NC12CC3CC(CC(C3)C1)C2	-0.7%	4.6%	20.6µM*	-1.5	-7.8%	18.4µM*
Nc1[nH]c(C(=O)c2ccccc2)c(-c2ccccc2C(F)(F)F)c1C(=O)NCCc1cccs1	/	/	-7.5%	0.0	/	-13.4%
Cn1c2c(c(=O)n(C)c1=O)C(c1ccc(F)cc1)C(C#N)=C(N)O2 (stereo not drawn)	0.4%	0.5%	13.2%	-69.4*	0.2%	3.2%
CN(C)C(=O)CCCCCCCCC(=O)N(C)C	-1.6%	-12.7%	10.8%	/	-0.4%	3.8%
O=C1N=C(N2CCCC2C(=O)O)S/C1=C\c1ccco1 (stereo not drawn)	1.3%	-3.1%	8.2µM*	-1.3	6.6%	18.4µM*
c1ccc(C2(CN3CCNC[C@H]3Cc3cccc4ccccc34)CC2)cc1	4.8%	-104.6%	?	-67.5*	?	?
Cc1ccc(-c2csc3nc[nH]c(=O)c23)cc1	4.5%	-7.1%	30.1%	-17.6	-5.7%	?
SMILES	ASM inhibitor	HepG2 viability	TDP1 cell CPT	IL-1B inflam inh	TGFb SMAD3 inh	DT40 TDP1 no CPT
COc1cc(C[C@@H]2C(=O)OC[C@H]2Cc2ccc(OC)c(OC)c2)ccc1O	6.5%	-16.1%	2.31µM*	3.4	?	2.59µM*
CC(O)[C@H]1CN=C(N)N1CCCCC1CCCCC1 (stereo partly drawn)	0.8%	-9.3%	9.2µM*	?	12.3%	8.2µM*
CCN1CCN(c2cc(C)c3cc(NC(=O)c4cncc(Br)c4)ccc3n2)CC1	-8.3%	-46.7%	?	-53.7*	-2.0%	?
O=C(CSc1n[nH]c(-c2ccc(F)cc2)n1)NCCc1ccccc1	/	-3.2%	-27.5%	/	-19.6%	?
CCC(C)c1nc2c(c(N3CCC3=O)c1-c1ccccc1)CCCC2 (stereo not drawn)	5.1%	-3.4%	18.4µM*	6.2	-24.3%	?
O=C(c1cccc(F)c1F)N1CCOc2ccc(CN3CCN(Cc4ccccn4)CC3)cc2C1	/	/	10.1%	/	/	-7.8%
COCCNC(=O)c1ccc(-n2c(SCc3ccncc3)nc3ccccc3c2=O)cc1	1.2%	1.0%	-8.3%	-72.9*	24.6%	-28.4%
Cc1cc(=O)[nH]c(NC(=O)Cc2ccccc2)n1	2.7%	-25.8%	12.6%	2.8	-6.7%	4.8%
CN(C)CCCC(C)(O)C(Cc1ccccc1)c1ccccc1 (stereo not drawn)	4.5%	-2.3%	?	-16.6	-1.6%	20.6µM*
CCOC(=O)c1cnc2nc(NCc3cccc(Br)c3)[nH]n2c1=O	/	2.2%	-5.3%	/	-2.0%	-3.7%
O=C(CCc1nc2ccccc2c(=O)[nH]1)Nc1cccc(S(=O)(=O)N2CCCCC2)c1	-1.6%	0.0%	?	-3.1	-1.9%	20.6µM*
COC(=O)c1cccc(CN2C(=O)C(C)Oc3ccc(C)cc32)c1 (stereo not drawn)	/	-1.8%	20.6µM*	2.3	-2.5%	20.6µM*
C[C@H]1CN([C@@H](C)CO)S(=O)(=O)c2ccc(C#Cc3ccccn3)cc2O[C@H]1CN(C)Cc1ccc(F)cc1	/	-25.6%	?	-24.1	1.8%	?
O=S(=O)(c1ccc2[nH]c3c(c2c1)CCCC3)N1CCN(c2cccc(C(F)(F)F)c2)CC1	/	-11.5%	?	/	?	?
Cc1cc(C)c2sc(N(CCCN(C)C)C(=O)c3ccc(Br)s3)nc2c1	-23.9%	-77.6%	?	/	?	14.6µM*
